# Experimental data as given in PubChem BioAssay (NCI).
# Where “and” joins values, the source holds several entries; their conditions need not be identical. Identical values can stand only once. About 83,000 compounds went through this panel and 20% of them were active in at least one assay; those are over-represented in the sample as a whole.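 96-well plates, one dose, 48 hours. Percent growth reported; active if below 10.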 Calls of active or inactive are those of the source.
# Test system: HCT-116 colon
# Assay: NCI-60 one-dose screen, 48 h (100 = growth as untreated, 0 = no growth, -100 = all killed)
# Details: 10 µM
# Protocol: Growth inhibition of the HCT-116 human tumor cell line is measured as a screen for anti-cancer activity. Cells are grown in 96 well plates and exposed to the test compound for 48 hours. Compounds are tested at a single concentration, which is 10^-5 M for most compounds. The reported endpoint is percent growth (GI% or GIPRCNT), where numbers from 0 - 100% represent growth inhibition, and numbers from -100% - 0 represent cell death. For example, a value of 40 represents 60% growth inhibition. A value of 0 means no net growth occurred over the course of the experiment. A value of -40 indicates 40% of cells at the beginning of the experiment died by the end of the experiment. A value of -100 means all cells are dead at the end of the experiment.
# NCI-60 Human Tumor Cell Lines Screen was performed using the standard one-dose NCI protocol, which is described in more detail at https://dtp.cancer.gov/discovery_development/nci-60/default.htm.
# Compounds with GIPRCNT values below 10 were considered active. Activity score was based on GIPRCNT using the following formula: […]
# Score is 0 for GIPRCNT values of 100 or above, 50 for GIPRCNT values of 0, and 100 for GIPRCNT values of -100.
row,SMILES,growth
1,CC(=O)/C=C/c1ccc(OCc2ccc(C(C)(C)C)cc2)cc1,68.9% (inactive)
2,CC(=O)/C=C/c1ccc(OCc2ccc(Cl)cc2)cc1,90.5% (inactive)

# Same assay, conditions: 10 µM unless noted
row,SMILES,growth
1,CCCCC#Cc1c(/C=C(\CCCC)SCC)n(C)c(=O)[nH]c1=O,88.3% (inactive)
2,O=C(NNc1ccccc1)c1ccccc1,79.6% (inactive) and 68.5% (inactive)
3,CCN(c1cc(-c2ccc(CN3CCC(/C=C/S(=O)(=O)c4ccccc4)CC3)cc2)cc(C(=O)NCc2c(C)cc(C)[nH]c2=O)c1C)C1CCOCC1,56.9% (inactive)
4,O=C1C(=C(O)c2ccccc2)C(=O)c2ccccc21,102% (inactive)
5,CC1=C2[C@@H](CC1)[C@]1(C)O[C@@](C3CC3)(C[C@H]1OC(=O)CO)[C@H]2OC(=O)/C=C/c1ccccc1,89.4% (inactive)
6,COc1cc(OC)cc(-c2ccc(-c3ccc(C(=N)N)cn3)s2)c1,-12.6% (active)
7,Cc1ccc(C(=O)c2ccc(CC(=O)N=Nc3c(O)[nH]c4ccc(OC(F)(F)F)cc34)n2C)cc1,97% (inactive)
8,CN1CCN(C(=O)OCc2nc3c(N4CCOCC4)nc(Cl)nc3n2C)CC1,-88.5% (active)
9,CN1CCN(Cc2ccc(NC(=O)c3nc4ccc5[nH]ncc5c4c4c3CCCC4)cc2C(F)(F)F)CC1,-90.4% (active)
10,C[C@@H]1O[C@@H](O[C@H]2[C@@H](OC(=O)[C@]34CCC(C)(C)C[C@H]3C3=CC[C@@H]5[C@@]6(C)C[C@H](O)[C@H](O[C@@H]7O[C@H](CO)[C@@H](O)[C@H](O)[C@H]7O)[C@@](C)(CO)[C@@H]6CC[C@@]5(C)[C@]3(C)C[C@H]4O)OC[C@@H](O)[C@@H]2O)[C@H](O)[C@H](O[C@@H]2OC[C@@H](O)[C@H](O[C@@H]3OC[C@](O)(CO)[C@H]3O[C@@H]3OC[C@@H](O)[C@H](O)[C@H]3O)[C@H]2O)[C@H]1O[C@@H]1OC[C@](O)(CO)[C@H]1O,46.3% (inactive)
11,Cc1ccc(S(=O)(=O)OC[C@@]2(C)CC[C@]3(C)CC[C@]4(C)C(=C3C2)C=C[C@@H]2[C@@]3(C)CCCNC(C)(C)[C@@H]3CC[C@]24C)cc1,-91.4% (active)
12,C#CCn1cnc2cnc(Nc3cccc(NC(=O)CCl)c3)nc21,-30.2% [6.25 µM] (active)
13,CCOC(=O)C(=CCC(C)C)C(=O)OCC,98.9% (inactive)
14,CNC(=O)c1cc(Oc2ccc3nc(NC(=O)Nc4ccc(C(F)(F)F)cc4)sc3c2)ccn1,7.67% (active)
15,COc1cc2c(cc1OCCCOC1=C=C=C(c3ccc4c(c3)c3cc(-c5ccc(OCCCOc6cc7c(cc6OC)C(=O)N6CCC[C@H]6C=N7)cc5)ccc3n4S(=O)(=O)c3ccc(C)cc3)C=C1)N=C[C@@H]1CCCN1C2=O,136% (inactive) and 11.4% (inactive)
16,COc1cccc(C2C(C#N)=C(N)Oc3cc(OCCCCCC[P+](c4ccccc4)(c4ccccc4)c4ccccc4)ccc32)c1 (stereo not given),-81% (active)
17,COc1ccc(-c2cc3cnc4ccccc4c3oc2=O)cc1,93.3% (inactive)
18,CN1C(=O)/C(=C/c2ccc(C(=O)Nc3ncc(Cc4ccccc4Cl)s3)cc2)SC1=S,63.6% (inactive)

row,SMILES,growth
1,CN(C)C1CCN(C(=O)c2ccc(NC(=O)Nc3ccc(-c4nc(N5CCOCC5)c5cccn5n4)cc3)cc2)CC1,5.84% (active)
2,Clc1ccc(Nc2nc(Nc3ccc(Cl)cc3)nc(Nc3ccc(-c4cc(-c5cccc(Cl)c5)on4)cc3)n2)cc1,99.6% (inactive)
3,Nc1nc2ccccc2c2c(=O)c3ccc(Cl)cc3sc12,82.1% (inactive)
4,Cc1oc2c(Cc3ccc(NC(=O)c4ccc(Cl)cc4)cc3)ncnc2c1C(=O)NO,98% (inactive)
5,CC(=NCc1ccccc1)c1ccc(O)cc1O,104% (inactive)
6,C=C(CNCCO)[C@@H]1CC[C@]2(CO)CC[C@]3(C)[C@H](CC[C@@H]4[C@@]5(C)CCC(NCCc6ccc(O)cc6)C(C)(C)[C@@H]5CC[C@]43C)[C@@H]12 (stereo not given in full),-94.4% (active)
7,Cn1cc(C2=C(c3cccc4ccccc34)C(=O)NC2=O)c2cc(Br)ccc21,71.3% (inactive)
8,CCOC(=O)C1=C(C)NC(=O)NC1c1c(Cl)n(-c2ccccc2)c2ccccc12 (stereo not given),69.1% (inactive)
9,Nc1n[nH]c2cccc(C#Cc3cccc(C(=O)Nc4ccc(CN5CCOCC5)c(C(F)(F)F)c4)c3)c12,13.3% (inactive)
10,FC(F)(F)Sc1ccc(/C=C/c2cc(/C=C/c3ccc(SC(F)(F)F)cc3)n(-c3ccccc3)n2)cc1,94.3% (inactive)
11,CC[C@H](C)[C@H](NC(=O)[C@H](CCCCN)NC(=O)[C@H](CCCCN)NC(=O)[C@@H](NC(=O)[C@@H](NC(=O)[C@@H](N)Cc1cnc[nH]1)[C@@H](C)CC)[C@@H](C)CC)C(=O)N[C@@H](CCCNC(=N)N)C(=O)N[C@H](C(=O)N[C@@H](Cc1c[nH]c2ccccc12)C(=O)N[C@@H](Cc1ccc(O)cc1)C(=O)N[C@@H](CCCNC(=N)N)C(=O)N[C@@H](CCCCN)C(=O)N[C@@H](C)C(=O)N[C@@H](Cc1c[nH]c2ccccc12)C(=O)N[C@@H](Cc1cnc[nH]1)C(=O)N[C@H](C(=O)N[C@@H](CC(C)C)C(=O)NCC(=O)N[C@@H](CCCCN)C(=O)N[C@H](C(N)=O)C(C)C)C(C)C)[C@@H](C)O,45.1% (inactive)
12,CN1C(=O)N(C)C2(c3ccccc3)N(CC(=O)Nc3ccccc3O)C(=O)NC12c1ccccc1 (stereo not given),98.3% (inactive)
13,OCCN1CCN(c2cc(-c3cccc(OC(F)(F)F)c3)nc3ccc(N4CCCC4)cc23)CC1,15.6% (inactive)
14,O=C(c1ccc(Nc2nccc(NCCCNc3ccnc4cc(Cl)ccc34)n2)cc1)N1CCCCC1,26.7% (inactive)
15,CC(Sc1ccccc1)C(=O)O (stereo not given),88% (inactive)
16,CCCN1C(=O)/C(=c2\sc3n(c2=O)NC2C(N=3)N(CC)C(=O)N2CC)c2ccccc21 (stereo not given),15.6% (inactive)
17,COc1c(F)cc(-n2c(C(=O)N3CC(F)C3)cc3cccnc32)cc1F,95.9% (inactive)
18,O=C1/C(=C/c2ccccc2)CN(C(=O)C(Cl)Cl)C/C1=C\c1ccccc1,-70.7% (active)

# Same assay, conditions: 100 µM
row,SMILES,growth
1,CC(=O)/C=C/c1ccc(OCc2ccc(C(C)(C)C)cc2)cc1,25.3% (inactive)
2,CC(=O)/C=C/c1ccc(OCc2ccc(Cl)cc2)cc1,46.1% (inactive)
